# Calb FLC – C. albicans growth modulation with fluconazole. C. albicans CaCi-2 (fluconazole-resistant clinical isolate) + fluconazole, Alamar Blue growth, 48 h. growth inhibition, % (no concentration beside the values). 300,000 compounds, 0.57% hits;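 active = growth inhibition above about 58% in most replicates, limit read from the data, passing the limit was not always enough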;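 note: all wells also contain fluconazole at 8 µg/ml as a sub-toxic cotreatment; 0% = median of DMSO wells and 100% = median of geldanamycin control wells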
# Beta apoptosis – blocks beta cell apoptosis. protection from apoptosis, % (test concentration not listed). 300,000 compounds, 0.8% hits. INS-1E cytokine-induced death, ATP luminescence, 48 h; percent of positive-control rescue, neutral wells zero;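 active = Every replicate reaches about 75%, or at least half do and their mean reaches it too, limit read from the data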;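 note: 0% = cytokine-treated negative control wells and 100% = positive control rescue; higher means more ATP so stronger rescue from cytokine killing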
# Shn3 inh set2 – reduces Shn3 3'UTR luciferase signal in osteoblasts | Clone20 osteoblast Shn3 3'UTR firefly luciferase, 24 h | inhibition, % at 12.5 µM | 360,000 compounds, 0.52% hits | AID 588674;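 active = mean inhibition of at least 75% with every replicate also reaching 75%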;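 note: 0% = median of neutral control wells and 100% = pilot-screen positive control compound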
# Jurkat NFkB inh – inhibitors of the PMA/ionomycin-induced NF-kB reporter in Jurkat cells; PMA/ionomycin-induced NF-kB luciferase reporter, luminescence; 330,000 compounds, 0.53% hits; inhibition, % at 4 µM; AID 435003; in the data active = inhibition above about 50%
# 697 NFkB inh – lowers PMA/ionomycin-induced NF-kB signal in 697 B cells. 697 B-cell NF-kB luciferase reporter, 16 h. 330,000 compounds, 0.33% hits. inhibition, % at 4 µM. AID 435022; in the data active = inhibition above about 35%
# * = called active by the depositor; x = no result shown. A selection: hits, their analogues and other compounds. The true share with any hit is near 2%.
SMILES,Calb FLC,Beta apoptosis,Shn3 inh set2,Jurkat NFkB inh,697 NFkB inh
COc1ccc(C(NC(C)=O)c2ccc3cccnc3c2O)c(OC)c1 (configuration not stated),-3,109*,90*,35,-27
C[C@H](NS(=O)(=O)c1ccc2c(c1)OCCCO2)C(=O)N1CCN(Cc2ccc(C#N)cc2)CC1,x,-3,3,2,3
O=C(NCC(=O)N1CCCC1)NN=Cc1ccccc1O,x,x,-14,x,x
O=c1[nH]c(-c2ccccn2)nc(C(F)(F)F)c1Br,108*,30,39,14,11
CN(C)S(=O)(=O)Oc1cccc(C(=O)Nc2ccccc2Cl)c1,23,8,-41,-50,-12
COc1ccc(C(O)c2ncc(-c3ccc4ccccc4c3)[nH]2)cc1 (configuration not stated),x,x,-8,x,x
Cc1cc(N/N=C/c2ccc(F)cc2)nc(-n2nc(C)cc2C)n1,-13,110*,17,4,-13
O=C(Nc1ccc(N2CCOCC2)c(S(=O)(=O)Nc2ccccc2Cl)c1)c1ccccc1,x,17,-10,7,-8
CSc1nnc(-c2ccc(S(=O)(=O)N3CCCCC3)cc2)o1,1,-3,0,0,5
O=C1c2ccccc2NC(c2cn[nH]c2-c2ccc(Cl)cc2)N1O (configuration not stated),91*,-6,31,33,-34
CCN(CC)CCOc1ccc(-c2c(C)c3c(ccc4ccccc43)oc2=O)cc1,x,x,-10,x,x
Brc1ccc2c(c1)OCCOCCOCCOCCOCCOCCO2,-14,3,-10,5,17
CC(C)N(C(=O)[C@H]1CC(CC(=O)NCC23CC4CC(CC(C4)C2)C3)C(=O)N2CCc3c([nH]c4ccccc34)[C@]12C)C(C)C (some centres not stated),x,x,18,8,11
O=C(Nc1ccncc1)Nc1cccc(C(F)(F)F)c1,-4,5,8,3,-16
O=C(NC1C2CC3CC(C2)CC1C3)C1CCCCC1 (configuration not stated),-20,-2,12,-12,-4
O=C(NCCc1ccccc1)c1c(O)c2cccc3c2n(c1=O)CC3,90*,-3,-20,-4,-6
C/C(=N\Nc1nc(-c2ccccc2O)nc2ccccc12)c1ccccc1,18,17,-11,-16,-26
NC(=O)c1cc(N2C(=O)C=CC2=O)ccc1Cl,-5,-19,94*,6,23
Cc1ccc2c(c1)[nH]c1c(N3CCN(Cc4ccccc4)CC3)ncnc12,30,113*,72,28,11
CCc1cc2c(SCC(=O)Nc3ccc(NC(C)=O)cc3)ncnc2s1,x,1,2,8,14
CCO[C@@H]1OC(C(=O)NC2CC2)=C[C@H](c2coc3ccccc3c2=O)[C@H]1CCCO,12,-2,92*,11,-1
S=C(NCCc1ccccc1)Nc1cccc2cnccc12,-2,4,89*,48,33
O=C(/C=C/c1ccc(-c2ccccc2)cc1)NCc1cccnc1,5,98*,-12,-27,-19
Cc1nc2ccccc2c(=O)n1/N=C/c1ccc(O)cc1O,26,-5,10,6,-18
Cc1ccc2nc(NC(=O)/C=C/c3ccc4c(c3)OCO4)sc2c1,-6,84*,4,3,3
SMILES,Calb FLC,Beta apoptosis,Shn3 inh set2,Jurkat NFkB inh,697 NFkB inh
S=C(NN=Cc1ccccn1)N(Cc1ccccn1)Cc1ccccn1,x,x,81,x,x
O=C(N/N=C/c1sc2ccccc2c1O)c1ccccc1,21,103*,77,7,-24
O=C(NCc1ccc2c(c1)OCO2)c1nc(Cn2cc(Br)cn2)no1,3,-3,-2,-5,1
Cc1ccc(C2(c3noc(CN4CCC(c5ccncc5)CC4)n3)CCCC2)cc1,119*,14,67,11,-44
Cn1cc(/C=C/c2cc[n+](C)cc2)c2cc(Cl)ccc21,82*,95*,-7,x,x
Cc1cc(C=C2C(=O)c3ccccc3C2=O)c(C)n1-c1ccccc1,8,-2,21,-9,-31
